# Compound activity as filed in PubChem BioAssay.
# This is a sample that favours compounds with a hit; in the whole collection about 2.3% have one here.
# TDP43 rescue – qHTS of TDP-43 Inhibitors; AID 652104, 2013; TDP-43 expressing yeast growth rescue, BacTiter-Glo, 24 h; Potency, µM (highest dose often 46.1 µM), for inactives: at the top dose growth rescue (activation), actives largely listed as activators; 410,000 tested, 1.8% active; note: potency is the fitted concentration of half-maximal effect; % of control where 0% means no effect; nearly all actives have a fitted effect of over 50% in size
#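 Luminescence from BacTiter-Glo reports growth of TDP-43-expressing yeast after 24 hr at 30 deg C with compound. Cells were raffinose-pregrown to mid-log, then seeded in galactose medium at OD600=0.02.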
# FUS suppressor – qHTS for Suppressors of FUS Proteinopathy: Primary screen using FUS-linked yeast assay; AID 1347120, 2019; 390,000 tested, 0.24% active; S. cerevisiae FUS-expressing, growth rescue, OD600, 24 h; Potency, µM (titrated, usually from 76.6 µM), most hits filed as activators;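 note: potency is the fitted concentration of half-maximal effect; plate controls were DMSO vehicle for no effect and reference control for full effect; nearly all actives have a fitted effect of over 55% in size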
#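 Galactose (2%) drives FUS expression in yeast precultured in raffinose; seeding density OD 0.005. Test compounds incubated 24hr at 30C and 99% humidity before absorbance at 600 nm was measured.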
# aSyn yeast inh – qHTS of alpha-syn Inhibitors; Yeast expressing alpha-synuclein, growth rescue, BacTiter-Glo, 24 h; Potency, µM (series often up to 46.1 µM), for the others: at the top dose growth rescue (activation), hits mostly activators; 370,000 tested, 0.14% active; note: potency is the fitted concentration of half-maximal effect; % of control where 0% means no effect; nearly all actives have a fitted effect of over 65% in size
#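 Rescue of yeast growth: cells expressing toxic alpha-synuclein, induced in galactose at OD600 0.02, incubated with compound 24 h at 30 C. ATP luminescence quantified growth; inhibitors of toxicity appear as activators.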
# pAkt inh – HTS Assay for Inhibitors of Akt Phophorylation: Primary Screen | Neuro2A IGF-stimulated pAkt S473 HTRF, 20 min; stronger effect = lower value | activity change, % for hits at 50 µM | 360,000 tested, 0.32% active | AID 651550, 2012; in the data active = activity change below about -80%; inconclusive = mostly about -51% to -80%; note: % is set by controls: 0 for no effect and ±100 for the full control effect
#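 Neuro2A cells in DMEM with 0.5% FBS, overnight at 37 deg C, given compound at single 50 µM final, then IGF (6 nM final) for 20 min at 37 deg C. Lysed; phospho-Akt Ser473 by HTRF after 24 h, 665/615 ratio.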
# Abeta rescue – qHTS for compounds that reverse cellular toxicity of Amyloid beta (A-beta) peptide in yeast: Primary Screen; yeast expressing A-beta42, growth rescue, OD600, 48 h; response scale: 0% DMSO, 100% iron-clioquinol control; Potency, µM (series often up to 46.1 µM), most hits filed as activators; 410,000 tested, 0.063% active; AID 1347071, 2019; note: potency is the fitted concentration of half-maximal effect; nearly all actives have a fitted effect of over 55% in size
#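 Growth rescue measured by 600 nm absorbance after 48 h yeast culture at 30 C with compound. Values normalized between DMSO and an equimolar ferric chloride plus clioquinol control.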
# Numbers without * were called inactive; i = inactive; ? = inconclusive; / = no result given; [ ] = another dose, or the depositor's remark. Unless noted, calls come from the whole dose curve; as a rule, active = well fitted curve in the direction sought with a large enough effect; inconclusive = small, poorly fitted or top-dose-only effect, or another doubt; inactive = no such curve, though single readings can be large; an effect the other way counts as inactive or inconclusive.
SMILES,TDP43 rescue,FUS suppressor,aSyn yeast inh,pAkt inh,Abeta rescue
Cc1cccc(C(=O)NC(=S)N2CCc3ccccc3C2)c1,20µM*,i,-2%,i,?
CN1CCCN(C2C3CC4CC(C3)CC2C4)CC1 (centres undefined),-5%,i,1%,-121%*,i
Cc1c(Cl)ccc2sc(N3CCN(C(=O)CS(=O)(=O)c4ccccc4)CC3)nc12,18µM*,?,/,/,13µM*
O=c1c2ccc([N+](=O)[O-])cc2ncn1CCOc1ccc(Cl)cc1,25µM*,i,7%,i,i
O=C(COC(=O)c1ccc2ncsc2c1)Nc1cccc(Cl)c1,?,/,-9%,i,i
CC(C)N(C(=O)CSc1nnc(-c2cc3ccccc3cc2O)n1Cc1ccco1)C(C)C,22%,i,18%,i,i
CCSc1nnc(NC(=O)CCn2c(=O)oc3ccccc32)s1,-4%,i,-7%,i,i
O=C(C1COc2ccccc2O1)N1CCN(c2nc3ccccc3s2)CC1 (centres undefined),11µM*,i,7%,i,i
C=CCC[C@H](Cc1ccc(F)cc1)C(=O)OC[C@@H](C)NC(=O)[C@@H](CC=C)CC(=O)N[C@H](CO)Cc1ccccc1,-2%,25µM*,-3%,i,i
CCOc1ccc(CCNc2ncnc3onc(-c4ccc(Cl)cc4)c23)cc1,21%,i,/,/,i
CC12CCC(C(=O)NCCN3CCCCC3)(CC1=O)C2(C)C (centres undefined),-22%,i,-1%,-114%*,i
COc1ccc2c(c1)CC(C(=O)NCCCN1CCN(c3ccc(F)cc3)CC1)CO2 (centres undefined),0%[9.22 µM],i,/,/,i
COc1cc(/C=C2\C(=O)ON=C2c2ccccc2)cc(OC)c1OC,?,i,27%,i,i
O=[N+]([O-])c1ccc(NC(=S)N2CCc3ccccc3C2)cc1,25µM*,/,?,i,i
O=C(NCC1CCCO1)c1ccc(-c2ccccc2Cl)o1 (centres undefined),20µM*,i,20%,i,i
COc1ccccc1-c1nnc(SC/C(O)=C(\C#N)c2nc3ccccc3[nH]2)n1C1CCCCC1,1%,28µM*,2%,i,i
CC(=O)c1ccc(Sc2ccccc2)c([N+](=O)[O-])c1,11µM*,i,1%,i,i
CC(=O)C(Cl)C(=O)Nc1ccccc1 (centres undefined),3.5µM*,i,-31%,i,i
CCCN1Cc2cccc(C(=O)Nc3ccc(C)cc3)c2C1=O,8%,i,-7%,i,i
CCNc1nc(Oc2ccc(C(=O)OCC)cc2)nc(SC)n1,?,i,-15%,-121%*,i
CSc1ccc(-c2cc3c(c4c2ccn4C)C2CCC3O2)cc1 (centres undefined),25µM*,i,?,i,i
COCCn1c(=S)[nH]c2ncccc2c1=O,0%,i,1%,-109%*,i
COc1ccccc1C(=O)N1CCN(C(=O)c2oc3c(C)c(C)ccc3c2C)CC1,32µM*,i,1%,i,i
COc1ccc(-n2ccnc2SCC(=O)Nc2ccccc2)cc1,28%,i,0%,i,i
O=C1c2ccccc2C(=O)N1CCSc1ncn[nH]1,-3%,i,-8%,i,i
SMILES,TDP43 rescue,FUS suppressor,aSyn yeast inh,pAkt inh,Abeta rescue
COc1cc(/C=C/C(=O)OCC(=O)NCCC2=CCCCC2)cc(OC)c1OC,35µM*,i,14%,i,i
CCCCc1nn2c(=O)cc(COC(=O)c3ccc(NC(=O)C(CC)CC)cc3)nc2s1,3%,i,/,/,i
Cc1ccc(CC(SCc2ccccc2)C(=O)O)cc1C (centres undefined),11µM*,i,7%,i,i
Cc1ccc(Cl)cc1N(C)C(=O)c1cc2ccc3cccnc3c2[nH]1,25µM*,?,/,/,i
CC(=O)NCCc1nc(-c2ccc(Cl)cc2)no1,-1%,i,7%,i,i
COc1ccc(C(=O)c2ccccc2)cc1Br,13µM*,i,3%,i,i
